In the library only some 12% were active in any assay of this set; here they are far more common.
G9a inh = qHTS Assay for Inhibitors of Histone Lysine Methyltransferase G9a | Histone-lysine N-methyltransferase EHMT2 (Homo sapiens), Q96KQ7 | 350,000 compounds, 8.8% hits | G9a H3K9 monomethylation, AlphaScreen, 2 h | Potency, µM (series often up to 102 µM), actives largely listed as inhibitors; also: nearly all actives have a fitted effect of over 75% in size
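AlphaScreen detection with an anti-monomethyl H3K9 antibody quantified product after a 2 h room-temperature reaction containing 500 nM biotinylated H3K9 peptide, 20 µM SAM and 20 nM enzyme, which had been preincubated 15 min with compound.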
TDP1 inh = qHTS Assay for Inhibitors of Tyrosyl-DNA Phosphodiesterase (TDP1) | Tyrosyl-DNA phosphodiesterase 1 (Homo sapiens), Q9NUW8 | recombinant TDP1, AlphaScreen DNA substrate cleavage | Potency, µM (series often up to 130 µM), actives largely listed as inhibitors | 350,000 compounds, 0.28% hits | AID 485290, 2010; also: nearly all actives have a fitted effect of over 40% in size
Target sequence (Q9NUW8 whole entry, looked up): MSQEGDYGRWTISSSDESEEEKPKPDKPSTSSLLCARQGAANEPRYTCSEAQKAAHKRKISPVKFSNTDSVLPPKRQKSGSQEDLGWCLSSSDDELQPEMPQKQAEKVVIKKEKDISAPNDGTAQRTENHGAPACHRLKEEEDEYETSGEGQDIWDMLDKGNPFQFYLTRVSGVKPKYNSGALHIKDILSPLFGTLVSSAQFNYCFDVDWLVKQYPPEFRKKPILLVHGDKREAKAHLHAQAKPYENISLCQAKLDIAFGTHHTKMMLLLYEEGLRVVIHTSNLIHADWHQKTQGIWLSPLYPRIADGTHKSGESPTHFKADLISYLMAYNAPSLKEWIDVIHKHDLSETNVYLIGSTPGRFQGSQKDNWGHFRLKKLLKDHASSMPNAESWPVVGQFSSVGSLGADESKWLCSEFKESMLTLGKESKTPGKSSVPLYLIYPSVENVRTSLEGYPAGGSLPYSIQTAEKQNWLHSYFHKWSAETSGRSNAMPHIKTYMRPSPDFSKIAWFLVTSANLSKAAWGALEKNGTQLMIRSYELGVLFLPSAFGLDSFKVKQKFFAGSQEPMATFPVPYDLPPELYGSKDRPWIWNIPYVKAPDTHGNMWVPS
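Recombinant E. coli-expressed Tdp1 (1 nM) preincubated with compound 15 min at RT, then 5'-biotin/3'-phosphotyrosine-FITC DNA substrate (15 nM) added for 5 min. AlphaScreen beads (10 ug/ml) added, 10 min RT; tyrosine-FITC cleavage read as signal loss.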
HP1b chromo inh = HTS for Inhibitors of HP1-beta Chromodomain Interactions with Methylated Histone Tails | Chromobox protein homolog 1 (Homo sapiens), P83916 | AlphaScreen HP1-beta / biotin-H3K9me3 peptide binding | Potency, µM (highest dose often 114 µM), usual class: inhibitors | 390,000 compounds, 0.56% hits | AID 540317, 2011; also: nearly all actives have a fitted effect of over 70% in size
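AlphaScreen: HP1-beta (50 nM) preformed 30 min with biotin-H3(1-18)K9me3 peptide (50 nM) in PBS pH 7.4, 0.01% Tween-20. Compound added for 30 min at RT, then streptavidin donor/nickel chelate acceptor beads (10 ug/mL) for 30 min.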
JMJD2A Tudor = qHTS Assay for Inhibitors of JMJD2A-Tudor Domain; AlphaScreen JMJD2A-Tudor / H3K4me3 peptide binding; AID 504339, 2011; 390,000 compounds, 4.4% hits; Lysine-specific demethylase 4A (Homo sapiens), O75164; Potency, µM (doses to about 114 µM), most hits filed as inhibitors; also: nearly all actives have a fitted effect of over 50% in size
BAZ2B block = qHTS Assay for Inhibitors of BAZ2B | 360,000 compounds, 4.4% hits | Bromodomain adjacent to zinc finger domain protein 2B (Homo sapiens), Q9UIF8 | AlphaScreen BAZ2B-H3K14Ac peptide displacement | Potency, µM (highest dose often 114 µM), usual class: inhibitors; also: nearly all actives have a fitted effect of over 60% in size
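BAZ2B 50 nM plus b-H3(5-23)K14Ac 50 nM, PBS pH 7.4/0.01% Tween-20, 30 min RT; compound added (max 110 uM), 30 min RT; streptavidin donor/Ni-chelate acceptor beads 10 ug/mL final, 20 min dark; AlphaScreen read.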
Sfp inh = qHTS Assay for Inhibitors of Bacillus subtilis Sfp phosphopantetheinyl transferase (PPTase); 310,000 compounds, 3.5% hits; Potency, µM, most hits filed as inhibitors; Biochemical Sfp PPTase activity, qHTS;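 also: the enzyme is Sfp with the accession as filed and its product quenches rhodamine fluorescence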
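After 15 min at room temperature with compound, 15 nM Sfp received 5 uM rhodamine-CoA plus 12.5 uM BHQ-2-ybbR (50 mM Hepes pH 7.6, 10 mM MgCl2). Rate came from the fluorescence difference over 30 min, ex 525/em 598 nm.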
Of the large screens only hits and unclear results are named; the others gave an inactive call; ! = not active in a repeat. Calls follow the shape of the dose curve; as a rule, active = well fitted curve in the direction sought with a large enough effect; inconclusive = small, poorly fitted or top-dose-only effect, or another doubt; inactive = no such curve, though single readings can be large; an effect the other way counts as inactive or inconclusive.

Cc1ccc(CSc2nc(-c3ccccc3C)nc3c2Cc2c(CO)cnc(C)c2O3)cc1	none (no result: Sfp inh)
Cc1ccc2sc(N(Cc3cccnc3)C(=O)CCS(=O)(=O)c3ccccc3)nc2c1C	none (no result: Sfp inh)
COc1ccc(-n2nc(C(=O)NCC(=O)NCCC3=CCCCC3)c3ccccc3c2=O)cc1OC	G9a inh 50.1µM
COc1ccc(N(CC(=O)Nc2ccccc2OC)S(=O)(=O)c2ccc(OC)c(OC)c2)cc1	none (no result: TDP1 inh)
Cc1[nH]c(=O)[nH]c(=O)c1/C=N/NC(=O)[C@@H](NC(=O)OC(C)(C)C)C(C)C	G9a inh inconclusive
COc1cc(Cl)cc(C=O)c1OCC(=O)O	none
CCn1c(C(=O)N2CCC(C(=O)NCCc3ccc(C)cc3)CC2)cc2sccc21	none (no result: Sfp inh)
CC(C)C1=CC2=CC[C@@H]3[C@](C)(CCC[C@@]3(C)C(=O)O)[C@H]2CC1	G9a inh inconclusive (no result: HP1b chromo inh, JMJD2A Tudor, BAZ2B block)
CC(C)(C)C(=O)/C=c1\s/c(=C\c2ccc(-c3ccc([N+](=O)[O-])cc3)o2)c(=O)n1CC(=O)NC(N)=O	G9a inh 45µM, BAZ2B block inconclusive, Sfp inh inconclusive
CCCCOc1ccc(CNC(=O)c2ccc(NC(=O)N3CCCCc4ccccc43)cc2)cc1	none (no result: Sfp inh)
Cn1nc([N+](=O)[O-])nc1S(C)(=O)=O	G9a inh 56µM, BAZ2B block inconclusive
CCOc1ccc(NC(=S)NC(=O)c2c(Br)cnn2C)c([N+](=O)[O-])c1	G9a inh 28µM, HP1b chromo inh inconclusive, JMJD2A Tudor inconclusive, BAZ2B block inconclusive
S=C1NC2=C(CCC/C2=C\c2ccc(Cl)cc2)C(c2ccc(Cl)cc2)N1 (stereo not drawn)	Sfp inh 7.94µM (no result: G9a inh)
Cc1ccc(C(=O)Nc2ccccc2C(=O)N2CCN(c3ccccc3)CC2)cc1	none
O=C(NC(=S)NNC(=O)[C@H]1C[C@@H]1c1ccccc1)c1cccc(F)c1	G9a inh 16µM, Sfp inh 32µM
CCN(CC)CCCN(C(=O)c1ccccc1C)c1nc(-c2ccc(OC)cc2)cs1	JMJD2A Tudor 44.7µM, BAZ2B block 50.1µM, Sfp inh inconclusive (no result: TDP1 inh)
CN1CCc2c(sc3c2C(=O)NC(c2ccc4c(c2)OCO4)N3)C1 (stereo not drawn)	Sfp inh inconclusive
O=C1/C(=C/C=C/c2ccco2)SC(=S)N1NS(=O)(=O)c1ccccc1	G9a inh 3.16µM, HP1b chromo inh 10µM, JMJD2A Tudor 3.55µM, BAZ2B block 7.08µM, Sfp inh 12.6µM (no result: TDP1 inh)
O=C(CCSc1nnc(-c2ccncc2)o1)Nc1cccc2ccccc12	none
CCCCCOC(=O)Cn1c(=O)c2c(nc(N3CCOCC3)n2C)n(C)c1=O	G9a inh 10µM, JMJD2A Tudor inconclusive
c1csc(-c2nc(N3CCOCC3)c3ccccc3n2)c1	none (no result: TDP1 inh)
COc1cccc(OC)c1OCCCNC1CCCC1	HP1b chromo inh inconclusive, JMJD2A Tudor 25µM, BAZ2B block inconclusive (no result: G9a inh)
CC(C)(C)c1ccc(S(=O)(=O)N(CCCN2CCOCC2)Cc2cccs2)cc1	G9a inh 14µM, HP1b chromo inh 16µM, JMJD2A Tudor 22µM, BAZ2B block 25µM, Sfp inh 2.2µM
COc1ccccc1COCC(O)CNCCc1ccc(C(F)(F)F)cc1 (stereo not drawn)	G9a inh 4µM, JMJD2A Tudor 79µM, BAZ2B block 25µM, Sfp inh inconclusive (no result: TDP1 inh)
CC1(NC(=O)Nc2cccc(Br)c2)CCS(=O)(=O)C1 (stereo not drawn)	none (no result: G9a inh, BAZ2B block, Sfp inh)
O=c1c2ccccc2nc2oc3ccccc3n12	G9a inh 25µM, Sfp inh inconclusive
C[n+]1ccc(C(=O)Nc2ccccc2Cl)cc1	G9a inh 25µM, JMJD2A Tudor inconclusive, BAZ2B block inconclusive (no result: TDP1 inh)
COc1cc2ncnc(Nc3cccc(Cl)c3)c2cc1OC	Sfp inh 56.2µM! (no result: HP1b chromo inh, JMJD2A Tudor)
CCOc1ccc2nc(SCC(=O)Nc3ccc4[nH]c(=O)[nH]c4c3)[nH]c2c1	G9a inh 40µM, BAZ2B block inconclusive (no result: Sfp inh)

Screens (PubChem BioAssay)
